Screens deposited in PubChem BioAssay by National Center for Advancing Translational Sciences (NCATS).
Hits are enriched below; roughly 21% of the tested compounds scored in any of these assays.
Pf growth 48h – inhibits P. falciparum growth in the first generation, 48 h | 310,000 compounds, 5.9% hits | AID 504832 | P. falciparum luciferase growth in erythrocytes, 48 h | Potency, µM (top dose mostly 28.7 µM), inactives show at the top dose activity change, negative = inhibition, usual class: inhibitors; also: potency is read from the fitted curve at half-maximal effect; % is scaled to controls: 0 for no effect and ±100 for the full control effect
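Erythrocytes infected with P. falciparum carrying an integrated firefly luciferase reporter (2% hematocrit, 0.1% parasitemia final) were exposed to compounds in RPMI 1640 with 0.5% Albumax at 37 C, 5% CO2. Growth inhibition was scored as reduced luminescence.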
Shiga inhibitor – blocks Shiga toxin action in Vero cells; Vero cells, Shiga toxin protein synthesis inhibition reporter; inhibition, % at 38.7 µM; 290,000 compounds, 9.2% hits; AID 2315; in the data active = inhibition mostly above about 28%, no sharp cut-off; inactive = mostly below about 43%; also: 0% is about no effect
CHX counter – counter-screen for Shiga toxin inhibitors: cycloheximide protein synthesis inhibition | cell reporter, cycloheximide protein synthesis inhibition counterscreen | max response, % | 300,000 compounds, 12% hits | AID 2314; in the data active = max response mostly above about 13%, no sharp cut-off; inactive = mostly below about 14%; also: read at 38.3 µM for the half of the compounds with a filed dose; 0% is about no effect
Pf growth 96h – P. falciparum growth inhibition at 96 hours. P. falciparum luciferase reporter growth, 96 h. Potency, µM (titrated, usually from 28.7 µM), without a hit: at the highest dose activity change, negative = inhibition, hits mostly inhibitors. 320,000 compounds, 6.9% hits; also: potency is read from the fitted curve at half-maximal effect; % is scaled to controls: 0 for no effect and ±100 for the full control effect
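Infected RBCs, 2% Hct / 0.05% parasitemia final; luciferase-reporter P. falciparum; cpd 96 h, 37 C, 5% CO2; luciferase detection reagent; luminescence.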
* marks the source's active call; other numbers are inactive results; ? = inconclusive; / = no result shown. Unless noted, calls follow the shape of the dose curve; as a rule, active = well fitted inhibition curve with a large enough effect; inconclusive = small, poorly fitted or top-dose-only effect, or another doubt; inactive = no such curve, though single readings can be large or run the other way.

SMILES	Pf growth 48h	Shiga inhibitor	CHX counter	Pf growth 96h
CCC(=O)NNc1ncnc2c1cnn2-c1cccc(C)c1	7%	16	7	25%
CCCC(=O)Nc1nc2ccc(S(N)(=O)=O)cc2s1	11%	14	13	-10%
CC1(C)c2ccccc2N2CCC(=O)NC21/C=C/c1ccco1 (stereo unspecified)	?	1	1	10µM*
COc1ccc(/C=c2\s/c(=C\C(=O)C(C)(C)C)[nH]c2=O)cc1O	?	7	15*	4.1µM*
Cc1ccc(C)c(OCc2cc(C(=O)N3CCOCC3)no2)c1	37%	58*	49*	?
CCc1ccc(N2C(=O)CC(=O)NC2=O)cc1	4%	-4	-2	-24%
O=C(Nc1ccccc1)c1ccc(-c2ccccc2)s1	227%	100*	39*	18%
c1ccc(-c2nc(-c3ccccn3)no2)cc1	3%	-15	-5	-19%
NS(=O)(=O)c1ccc(N/N=C/c2ccc(O)cc2O)c([N+](=O)[O-])c1	?	17	-1	?
CCCSc1ccc([C@@H]2[C@H]3C(=O)N(CC)C(=O)[C@H]3[C@]3(C(=O)OC)CCCCN23)cc1OC	10µM*	/	/	12µM*
Cn1ccnc1C1CCCCN1Cc1nc(-c2ccc(Cl)cc2)no1 (stereo unspecified)	12µM*	-14	1	?
CCC(=O)Nc1ccc(Cl)c(NC(=S)NC(=O)c2cc3ccccc3o2)c1	17%	72*	52*	-8%
COc1ccc(-c2nc3ncccn3c2Br)cc1	134%	73*	28*	18%
COc1ccc(CN=C(Nc2ccccc2)SC2CC(=O)NC2=O)cc1 (stereo unspecified)	?	143*	44*	18%
COc1ccccc1NC(=O)C(C)OC(=O)CCSc1ccc(F)cc1 (stereo unspecified)	-14%	/	/	-3%
Cc1ccc(NS(=O)(=O)Cc2ccccc2)nc1	110%	56*	25*	-3%
Cc1cccc(NC2=C(NC(=O)c3ccccc3)C(=O)c3ccccc3C2=O)c1	0.47µM*	30	14*	?
NNC(=O)c1ccc(CSc2nc3ccccc3s2)cc1	5%	54*	14	-20%
O=C(O)c1cccc(NN=C2c3ccccc3-c3ccccc32)c1	23%	84*	42*	10%
O=C(COc1ccccc1[N+](=O)[O-])Nc1ccc2c(c1)OCO2	123%	66*	31*	?
Cc1c(Cl)cccc1NC(=O)c1cccc(OC(F)F)c1	/	94*	37*	?
O=C(NC(=S)Nc1ccc2oc(-c3ccncc3)nc2c1)c1ccccc1F	25%	-6	-2	-22%
CN(Cc1ccccc1)C(=S)NC(=O)c1cccs1	?	2	8	2%
COc1ccc(-c2cc(-c3cccs3)c(C#N)c(SCC(=O)NCc3ccccc3OC)n2)cc1	2.3µM*	12	-1	10µM*
C/C(=N\NC(=O)c1ccccc1)C1C2C=CC(C2)C1(C)C (stereo unspecified)	49%	91*	48*	?
SMILES	Pf growth 48h	Shiga inhibitor	CHX counter	Pf growth 96h
CNC(=O)c1[nH]cnc1C(=O)N[C@@H](CCCCNC(=O)OC(C)(C)C)C(=O)OC(C)(C)C	-17%	-15	-1	?
CSCC(C)N1CCC(CCC(=O)NC2CC2)CC1 (stereo unspecified)	-7%	-2	-4	51%
Cc1ccccc1CNS(=O)(=O)c1c(C(=O)N2CCCC2)c(C)n(C)c1C	17%	-3	5	-30%
Cc1cc(C)c(C)c(S(=O)(=O)NCc2ccncc2)c1C	9%	-10	-3	?
COC(=O)c1ccc(CNCC(O)COc2ccc(-c3ccccc3)cc2)cc1 (stereo unspecified)	?	37	3	11%
Cc1ccc(N(C(=O)c2csnn2)C(C(=O)NC2CCCCC2)c2ccco2)cc1 (stereo unspecified)	?	-3	-2	23%
NNC(=S)NC1CC2CC1C1C=CCC21 (stereo unspecified)	?	28	12*	?
Cc1nc2ccccc2n1/N=C/c1ccc([N+](=O)[O-])s1	4.1µM*	12	2	4.1µM*
Cc1csc(NC(=O)c2cc3c(s2)CCCCC3)n1	-77%	2	15*	/
